# Compounds with a hit are over-represented: about 10% of the library has one in this group of screens.
# HPGD inh = qHTS Assay for Inhibitors of HPGD (15-Hydroxyprostaglandin Dehydrogenase); 15-hydroxyprostaglandin dehydrogenase [NAD(+)] (Homo sapiens), P15428; purified HPGD, NADH fluorescence kinetic, PGE2 substrate; Potency, µM, without a hit: at the top dose activity change, negative = inhibition, hits mostly inhibitors; hit rate 4.3% among 150,000; AID 894, 2007; further: potency means the concentration at half of the fitted maximal effect
# Target sequence (P15428 whole entry, looked up): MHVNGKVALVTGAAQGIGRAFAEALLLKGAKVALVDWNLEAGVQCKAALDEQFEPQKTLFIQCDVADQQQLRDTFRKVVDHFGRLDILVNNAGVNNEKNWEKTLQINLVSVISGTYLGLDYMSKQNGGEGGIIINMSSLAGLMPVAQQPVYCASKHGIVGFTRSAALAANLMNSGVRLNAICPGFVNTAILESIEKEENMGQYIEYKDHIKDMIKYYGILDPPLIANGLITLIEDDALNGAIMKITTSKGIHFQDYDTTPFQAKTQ
#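 NADH formation kinetics: reaction with 30 uM PGE2 and 1 mM NAD+ (final), 20 nM enzyme, Tris-HCl pH 8 with Tween 20, after 15 min compound preincubation at room temperature. Fluorescence change, last versus first of five reads.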
# LMNA splice mod = qHTS Assay for Modulators of Lamin A Splicing; HeLa LMNA splicing GFP/RFP minigene ratio, 48 h; Potency, µM (highest dose often 46.1 µM), inactives show at the highest dose ratio change, negative = inhibition, hits mostly inhibitors; hit rate 0.01% among 200,000; AID 1487, 2009; active means well fitted inhibition curve with a large enough effect in the signal ratio, with a control signal flat, not every such curve was filed as active; inconclusive means small, poorly fitted or top-dose-only effect, or effect the other way, or a change in a side signal; the % refers to the signal ratio; further: potency means the concentration at half of the fitted maximal effect
#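 S3 HeLa stable clones carrying a lamin A-EGFP splicing minigene plus DsRed2 were seeded at 600 cells/well in Opti-MEM with 2% FBS, pin-dosed and incubated 48 h at 37°C. Acumen cytometry (488 nm) gave the GFP/RFP total-intensity ratio.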
# ALOX12 inhib = qHTS Assay for Inhibitors of 12-hLO (12-human lipoxygenase) | hit rate 0.12% among 150,000 | Polyunsaturated fatty acid lipoxygenase ALOX12 (Homo sapiens), P18054 | purified 12-hLO, xylenol orange hydroperoxide absorbance | AID 1452, 2008 | Potency, µM (highest dose often 57.1 µM), inactives show at the top dose activity change, negative = inhibition, usual class: inhibitors; active means well fitted inhibition curve with a large enough effect; inconclusive means small, poorly fitted or top-dose-only effect; further: potency means the concentration at half of the fitted maximal effect; nearly all actives have a fitted effect of over 55% in size
#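 Lipoxygenase turnover measured by absorbance at 573 and 405 nm after Fe-XO development. Human 12hLO 150 nM, arachidonate 40 uM, pH 7.0 Hepes buffer with detergent; 15 min compound preincubation, 30 min reaction.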
# ALDH1A1 inh = qHTS Assay for Inhibitors of Aldehyde Dehydrogenase 1 (ALDH1A1) | Purified ALDH1A1, NADH fluorescence, propionaldehyde substrate | hit rate 7.3% among 220,000 | Aldehyde dehydrogenase 1A1 (Homo sapiens), P00352 | AID 1030, 2008 | Potency, µM (series often up to 75.3 µM), for the others: at the top dose activity, negative = inhibition, actives largely listed as inhibitors;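 further: potency means the concentration at half of the fitted maximal effect; plate controls were no enzyme wells and a reference inhibitor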
# Target sequence (P00352 whole entry, looked up): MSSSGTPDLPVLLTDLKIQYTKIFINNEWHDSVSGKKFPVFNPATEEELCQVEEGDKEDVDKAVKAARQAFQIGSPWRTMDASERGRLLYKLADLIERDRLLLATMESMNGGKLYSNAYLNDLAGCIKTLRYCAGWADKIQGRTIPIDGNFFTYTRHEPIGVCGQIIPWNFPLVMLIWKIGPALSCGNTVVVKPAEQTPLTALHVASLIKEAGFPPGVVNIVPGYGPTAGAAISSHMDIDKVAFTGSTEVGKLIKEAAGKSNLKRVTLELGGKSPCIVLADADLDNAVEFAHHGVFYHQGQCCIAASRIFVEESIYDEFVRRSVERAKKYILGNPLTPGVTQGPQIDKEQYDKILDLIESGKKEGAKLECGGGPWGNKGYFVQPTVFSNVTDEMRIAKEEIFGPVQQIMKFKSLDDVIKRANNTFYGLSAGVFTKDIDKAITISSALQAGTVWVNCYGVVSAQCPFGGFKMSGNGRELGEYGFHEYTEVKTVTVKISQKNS
# PNC inhibitor = High Content Assay for Compounds that inhibit the Assembly of the Perinucleolar Compartment. hit rate 3.1% among 140,000. PC3M PTB-GFP, PNC prevalence imaging, 16 h; active compounds read low. activity change (PNC), negative = inhibition, % at 10 µM;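 active means readout at or below -70, meaning at least 70% loss of cells showing the perinucleolar compartment, a nuclear body marking cancer cells; inconclusive means readout between -30 and a set limit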;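 further: plate controls were DMSO wells for no effect and camptothecin positive control wells for full effect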
#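 PC3M cells stably expressing PTB-GFP, 750–1000 cells/well, treated 16 h at 37 °C with compound (23 nl of library stock), in duplicate. After paraformaldehyde fixation and Hoechst stain, imaged at 20x; PNC prevalence scored by image analysis.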
# Active calls of the source: *; ? = inconclusive; . = not tested or not shown; [ ] = another dose, or the depositor's remark. Unless noted, the call rests on the fitted dose curve; in most records, active means well fitted inhibition curve with a large enough effect (not every such curve was filed as active); inconclusive means small, poorly fitted or top-dose-only effect, or another doubt; inactive means no such curve, though single readings can be large or run the other way. Unless noted, on the % scale 0 is the no-effect control and ±100 the full control effect.
SMILES,HPGD inh,LMNA splice mod,ALOX12 inhib,ALDH1A1 inh,PNC inhibitor
Cc1ccccc1C,-7.2%,.,-1.7%,3.2%,.
Cc1ccc(N=Cc2sc(O)c3ccccc23)c(C)c1,-12.0%,2.4%,-19.4%,12.6µM*,-15.3
c1ccc(C(c2cccc3c2ccc2ccccc23)[C@H](c2ccccc2)c2cccc3c2ccc2ccccc23)cc1 (stereo partly specified),-13.6%,.,.,-1.7%[13.5 µM],.
O=C(COc1ccccc1)N(Cc1ccco1)C1CCS(=O)(=O)C1 (stereo unspecified),-11.0%,4.9%,-1.6%,22.4µM*,-3.9
Cc1ccc(C(=O)N2CCC(C(N)=O)CC2)cc1C,-12.5%,12.0%,-0.3%,?,36.0
Cc1cc(-c2n[nH]c(=S)n2/N=C/c2cccc([N+](=O)[O-])c2)n[nH]1,?,-0.7%,0.8%,?,4.9
O=C1CC(c2ccccc2)CCc2sccc2N1 (stereo unspecified),25.1µM*,-4.9%,-0.8%,-3.9%,12.0
COCCn1c(=O)c(C)nc2cnc(Oc3ccc(OC)cc3)nc21,.,-2.2%,.,-12.3%,.
Cc1cnc(NC(=O)Cc2c[nH]c3ccccc23)s1,.,8.2%,-5.4%,25.1µM*,17.7
O=C1C[C@H]2OCC=C3CN4CC[C@@]5(C(=O)O)[C@H](N1)C2[C@H]3C[C@H]45 (stereo partly specified),-0.6%,.,.,-5.1%[13.5 µM],.
C#Cc1ccc([C@@H]2C=C(C(=O)OCC=C)O[C@H](OCCCCO)C2)cc1,.,.,.,15.8µM*,.
Cc1ccsc1/C=C1/SC(N2CC(C)OC(C)C2)=NC1=O (stereo unspecified),31.6µM*,-1.6%,2.2%,11.2µM*,13.9
COc1ccc(N2C(=S)NC3N2C(=S)NC3(C)c2ccccc2)cc1 (stereo unspecified),.,.,.,25.1µM*,.
O=c1cc(-c2ccccc2O)oc2c1ccc1ccccc12,-1.7%,.,-4.6%,-0.4%,.
Cc1ccc(CNC(=O)COC(=O)CCCOc2ccc(Cl)cc2Cl)cc1,15.8µM*,-5.4%,2.6%,11.4%,45.0
O=C(COc1ncnc2ccccc12)NCCC1=CCCCC1,-7.7%,15.9%,4.0%,1.6%,-24.8
Cc1ccc(NC(=O)CSc2nc(=O)n(CCN3CCOCC3)c3c2CCC3)cc1Cl,.,5.7%[46 µM],.,.,.
Cc1ccc(-c2nc3ccccc3c(=O)n2NC(=S)N(C)C)cc1,28.2µM*,-3.0%,0.4%,?,33.8
CCC(Cl)CC(Cl)C(Cl)C(Cl)C(Cl)C(C)Cl (stereo unspecified),-6.0%,.,-2.7%,?,.
O=C(Nc1cc(Cl)cc(Cl)c1)c1ccc(F)c(S(=O)(=O)N2CCCCCC2)c1,.,0.2%[46 µM],.,.,.
Cc1cc2cc(C(c3nnnn3C3CCCC3)N(Cc3cccnc3)Cc3ccco3)c(=O)[nH]c2cc1C (stereo unspecified),?,3.7%,-3.4%,14.1µM*,11.0
CCCS(=O)(=O)O,-0.3%,.,3.8%[11.4 µM],11.8%[13.5 µM],.
CCOc1ccc2nc(SC3CC(=O)N(c4cccc(OC)c4)C3=O)sc2c1 (stereo unspecified),-16.1%,-7.1%,1.4%,20µM*,?
O=C(Cn1nc(C(F)(F)F)c2c1CCC2)Nc1ccccc1C(F)(F)F,-9.7%,13.2%,-4.3%,7.8%,-100.0*
COc1cccc(-c2noc(Cn3nc(C)c([N+](=O)[O-])c3C)n2)c1,25.1µM*,-0.9%,-17.5%,-8.3%,12.6
SMILES,HPGD inh,LMNA splice mod,ALOX12 inhib,ALDH1A1 inh,PNC inhibitor
CN(C)c1ccc(C(CNS(=O)(=O)c2ccc(Cl)cc2)N2CCCC2)cc1 (stereo unspecified),.,-5.8%[46 µM],.,.,.
CC1CCCN(S(=O)(=O)c2ccc(NC(=O)c3cccc(-n4cnnn4)c3)cc2)C1 (stereo unspecified),28.2µM*,-10.1%,-0.3%,?,-15.2
CN(C)c1nc(SCC(=O)Nc2ccccc2)nc(N2CCOCC2)n1,.,-18.3%[9.22 µM],.,25.1µM*,.
O=C(NNC(=O)c1cc2cc3ccccc3nc2s1)c1cccc(C(F)(F)F)c1,-20.2%,-6.2%,-5.2%,?,-25.3
COC(=O)[C@@]1(Cc2ccccc2)[C@H]2c3cc(C(=O)N(C)C)n(Cc4ccc(S(C)(=O)=O)cc4)c3C[C@H]2CN1C(=O)c1ccccc1,-9.2%,.,-3.5%,-9.3%,.
O=C(NC1CCCCC1)c1sc(=S)n2c1[nH]c(=O)c1ccccc12,12.6µM*,5.7%,-20.0%,3.16µM*,20.6
O=C(c1ccc(Br)s1)N1CCN(C/C=C/c2ccccc2)CC1,-24.2%,?,-13.2%,17.8µM*,-3.3
O=C1NC2c3ccccc3C(=O)N2c2c1cnn2-c1ccccc1 (stereo unspecified),-19.9%,?,7.0%,?,-100.0*
COc1cccc(Cn2c(=O)cnc3cnc(Oc4ccccc4)nc32)c1,.,0.2%,.,-12.8%,.
Cc1cc(=O)n(C(C)C(=O)NCc2ccccc2Cl)c2c1c(C)nn2-c1ccccc1 (stereo unspecified),.,-13.4%[46 µM],.,.,.
Cc1ccc(NC(=O)C(C)Sc2nnc(-c3cccnc3)o2)cc1 (stereo unspecified),-26.9%,2.0%,-1.6%,1.5%,-29.2
COc1cccc(NC(=S)NNC(=O)c2ccccc2OC(F)F)c1,?,?,-12.7%,25.1µM*,20.0
Cc1ccc(C(c2c(O)nc3n(c2=O)CCS3)c2c(O)nc3n(c2=O)CCS3)cc1,-16.5%,-11.1%,-7.7%,?,-80.7*
S=c1nc(-c2ccccc2)n(Cc2ccco2)c2c1CCCC2,?,10.2%,-25.4%,10µM*,24.8
NC1=N[C@H](c2ccc(Cl)cc2)N(c2ccc(S(=O)(=O)Nc3ncccn3)cc2)C(N)=N1,-4.4%,.,0.4%[11.4 µM],-4.1%[13.5 µM],.
CCCCOC(=O)Nc1ccccc1C(=O)N1CCCC1,-1.3%,?,0.3%,?,-113.4*
CN1CCN(C(=O)c2ccc3c(=O)n(Cc4ccc(Cl)cc4)c(=S)[nH]c3c2)CC1,-18.9%,?,-18.5%,22.4µM*,-8.4
COc1ccc(C(O)C2=CCCC2=O)cc1 (stereo unspecified),-9.2%,.,.,-4.9%,.
Cc1ccn2c(c1)nc(=S)n2C(=O)c1ccccc1,25.1µM*,?,5.0%,?,3.9
COc1ccc(NC(=O)CN2CCN(S(=O)(=O)c3ccc(Cl)cc3)CC2)cc1,-3.2%,-2.1%,-16.2%,18.9µM*,51.2
COc1ccccc1CNC(=O)CCCN1C(=O)CSc2c1c(C)nn2-c1ccccc1,.,3.2%[46 µM],.,.,.
CCS(=O)(=O)NCCc1sc2nc(-c3ccc(OC)cc3)nn2c1C,.,-7.0%[46 µM],.,.,.
CCOC(=O)c1c(C)cc(O)cc1O,-29.1%,.,-1.1%,4.3%,.
Fc1ccc(/C=N/n2cnn(Cc3ccccc3Cl)c2=S)cc1,.,6.5%[46 µM],.,20µM*,.
